# Bioassay records (PubChem)
# Cav3 T inh – blocks human Cav3.2 T-type calcium channel; B-score at 10 µM; Cav3.2-expressing cells, Fluo-4 calcium fluorescence FDSS; active compounds read low; O95180; 100,000 tested, 4% active;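 active = single-dose well whose peak fluorescence ratio is a statistical outlier from its plate by either plate-standardised score or position-corrected B-score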
# Target sequence (O95180 whole entry, looked up): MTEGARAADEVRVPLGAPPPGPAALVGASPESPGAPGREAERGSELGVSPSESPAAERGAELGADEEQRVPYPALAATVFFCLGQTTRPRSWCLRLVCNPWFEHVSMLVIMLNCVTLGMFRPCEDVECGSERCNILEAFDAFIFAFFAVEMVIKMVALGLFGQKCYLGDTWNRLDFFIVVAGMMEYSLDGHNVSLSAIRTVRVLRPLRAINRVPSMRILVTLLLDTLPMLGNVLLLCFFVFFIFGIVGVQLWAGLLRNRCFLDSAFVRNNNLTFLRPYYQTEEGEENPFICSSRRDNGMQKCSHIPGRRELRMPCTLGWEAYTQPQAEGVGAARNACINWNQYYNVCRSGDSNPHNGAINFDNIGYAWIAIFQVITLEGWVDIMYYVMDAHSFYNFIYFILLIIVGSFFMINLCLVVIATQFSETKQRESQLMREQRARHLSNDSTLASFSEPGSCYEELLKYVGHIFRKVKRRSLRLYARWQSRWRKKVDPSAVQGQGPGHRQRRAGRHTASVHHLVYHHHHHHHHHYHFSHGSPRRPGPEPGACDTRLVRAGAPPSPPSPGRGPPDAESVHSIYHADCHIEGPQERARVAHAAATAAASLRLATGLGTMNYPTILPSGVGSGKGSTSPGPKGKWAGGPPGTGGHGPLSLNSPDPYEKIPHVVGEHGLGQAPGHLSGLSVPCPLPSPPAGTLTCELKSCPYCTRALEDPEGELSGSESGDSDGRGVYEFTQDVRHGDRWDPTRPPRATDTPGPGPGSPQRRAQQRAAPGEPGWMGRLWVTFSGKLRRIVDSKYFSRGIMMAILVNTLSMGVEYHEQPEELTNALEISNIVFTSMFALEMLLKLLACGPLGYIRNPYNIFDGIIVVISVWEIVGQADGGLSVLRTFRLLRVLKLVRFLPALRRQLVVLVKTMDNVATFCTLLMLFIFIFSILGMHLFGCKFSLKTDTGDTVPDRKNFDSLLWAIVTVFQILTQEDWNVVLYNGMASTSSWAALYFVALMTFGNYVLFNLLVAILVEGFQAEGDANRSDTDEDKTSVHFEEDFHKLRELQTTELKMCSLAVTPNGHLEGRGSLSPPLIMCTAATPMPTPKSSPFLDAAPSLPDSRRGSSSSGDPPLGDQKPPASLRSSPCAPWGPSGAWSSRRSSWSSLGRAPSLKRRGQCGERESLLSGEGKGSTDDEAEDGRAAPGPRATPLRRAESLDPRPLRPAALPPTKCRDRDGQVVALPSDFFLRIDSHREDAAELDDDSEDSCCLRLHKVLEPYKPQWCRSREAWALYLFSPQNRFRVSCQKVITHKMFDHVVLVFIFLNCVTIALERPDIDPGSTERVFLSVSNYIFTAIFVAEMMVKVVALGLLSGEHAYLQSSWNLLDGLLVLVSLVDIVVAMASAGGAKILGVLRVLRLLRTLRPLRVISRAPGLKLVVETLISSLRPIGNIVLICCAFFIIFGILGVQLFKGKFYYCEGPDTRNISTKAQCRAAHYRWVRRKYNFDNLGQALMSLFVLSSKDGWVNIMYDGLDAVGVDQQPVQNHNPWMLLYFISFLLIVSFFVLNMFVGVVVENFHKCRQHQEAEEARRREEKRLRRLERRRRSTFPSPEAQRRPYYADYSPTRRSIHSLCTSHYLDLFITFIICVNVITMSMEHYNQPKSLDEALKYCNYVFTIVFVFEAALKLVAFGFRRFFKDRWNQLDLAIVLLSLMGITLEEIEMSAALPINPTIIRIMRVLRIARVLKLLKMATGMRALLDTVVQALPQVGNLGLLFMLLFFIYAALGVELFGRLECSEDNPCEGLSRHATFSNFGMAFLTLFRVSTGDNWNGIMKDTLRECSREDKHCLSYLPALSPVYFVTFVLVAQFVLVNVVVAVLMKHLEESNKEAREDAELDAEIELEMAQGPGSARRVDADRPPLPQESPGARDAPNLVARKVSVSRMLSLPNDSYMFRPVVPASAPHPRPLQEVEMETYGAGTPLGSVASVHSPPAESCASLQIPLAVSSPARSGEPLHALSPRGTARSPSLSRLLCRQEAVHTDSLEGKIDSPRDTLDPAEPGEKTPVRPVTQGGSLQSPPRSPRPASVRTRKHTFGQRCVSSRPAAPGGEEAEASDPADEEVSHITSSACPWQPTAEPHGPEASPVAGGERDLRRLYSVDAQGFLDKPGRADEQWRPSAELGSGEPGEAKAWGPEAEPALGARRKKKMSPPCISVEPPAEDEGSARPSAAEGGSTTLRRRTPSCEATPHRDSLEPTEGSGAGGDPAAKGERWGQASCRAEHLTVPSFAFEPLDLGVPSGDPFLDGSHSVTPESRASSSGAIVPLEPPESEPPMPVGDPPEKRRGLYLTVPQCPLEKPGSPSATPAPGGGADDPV
# NFkB transloc pot – enhances IL-1B driven NFkB nuclear translocation. HUVEC IL-1B NFkB p65 nuclear translocation imaging. 94,000 tested, 0.3% active. AID 819. activation, % at 2 µM;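 active = activation above 40%, about the mean plus 3 SD, also judged a hit on visual image review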;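 note: percent activation is computed from the nuclear over cytoplasmic p65 intensity ratio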
# IL1B cytotox – HUVEC cytotoxicity counter-screen, IL-1B stimulated. HUVEC cell count loss, Hoechst imaging. cell count reduction, % at 2 µM. 94,000 tested, 0.41% active. AID 845;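 active = cell count reduction more than 3 SD above the screen-wide mean, cut at about 70% in these data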;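 note: normalized per plate to untreated control cells as the no-loss baseline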
# IL1B NFkB inh – blocks IL-1B driven NFkB nuclear translocation in HUVEC cells. HUVEC IL-1B NFkB p65 nuclear translocation imaging. inhibition, % at 2 µM. 94,000 tested, 0.43% active. AID 796;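 active = inhibition above about 30% together with a positive call from visual inspection of the well image, limit read from the data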;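 note: nuclear over cytoplasmic p65 intensity ratio measured by imaging; 0% = IL-1B stimulated DMSO wells and 100% = unstimulated DMSO wells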
# * = called active by the depositor; . = no result shown. Only some compounds are listed: those with a hit (about 4.4% of all), similar ones and a draw of the others.
SMILES,Cav3 T inh,NFkB transloc pot,IL1B cytotox,IL1B NFkB inh
C=CCc1cc(C(=O)N2CCCCC2)ccc1O,.,19,38,-19
COC(=O)\C(C(C)=O)=C(/C=C/C=C/C=C/N(C)C)N(C)C,-7*,-6,-4,6
CCOC(=O)N1CCN(C(=O)c2ccc(C#CC3(O)CCCCC3)cc2)CC1,0.65,33,-29,-33
COc1ccc(-c2nc3n(n2)C(c2ccccc2Cl)C(C(N)=O)=C(C)N3)cc1 (stereo not drawn),0.84,-1,8,1
CC1CC(C)CN(C(=O)c2ccc3c(c2)N(Cc2ccccc2)CCS3)C1 (stereo not drawn),-7.7*,-3,9,3
CN(C)CCNc1oc(COc2ccc(Cl)cc2Cl)nc1C#N,0.35,-5,6,5
CN1c2ccsc2C(O)=C(C(=S)Nc2ccc(F)c(Cl)c2)S1(=O)=O,-4,-1,1,1
CCc1nc(SCc2ccc(F)cc2)[nH]c(=O)c1C#N,-7.7*,-2,-20,2
Cc1ccc(-c2noc(CCC(=O)N(C)c3ccccc3C)n2)cc1,-5.6*,-4,12,4
CC(Oc1ccc(-c2ccccc2)c(F)c1)c1ccn(S(=O)(=O)c2ccc(Cl)cc2)n1 (stereo not drawn),-5.1*,-2,18,2
CC(C)NC(=O)c1cc(-c2ccco2)nn1-c1ccc(Cl)cc1,-4,16,-37,-16
COc1cc(C2/C(=C(/O)c3ccc(OCC(C)C)cc3)C(=O)C(=O)N2CCN(C)C)ccc1O (stereo not drawn),0.88,41*,-97,-41
O=c1[nH]c(NCCCO)nc2c1C1(CCCC1)Cc1ccccc1-2,-4.1*,.,.,.
O=C(CCCc1c[nH]c2ccccc12)NCc1ccc2c(c1)OCO2,-10*,16,21,-16
S=C1NC[C@H](c2ccccc2)N1CC1CCCCC1,0.18,.,.,.
CCCCn1c(NC(=O)CC)c(C#N)c2nc3ccccc3nc21,0.27,-4,41,4
CC(/C=N/NC(=O)c1n[nH]c2c1CCC2)=C\c1ccccc1,-2.7,31,6,-31
N=c1oc2c3c4c(cc2cc1C(=O)Nc1ccccc1)CCCN4CCC3,-11*,8,15,-8
CCOC(=O)C1=C(O)C(Nc2nccs2)(C(F)(F)F)N=C1C (stereo not drawn),.,7,-1,-7
Cc1onc(-c2c(F)cccc2Cl)c1C(=O)NC1CCSC1=O (stereo not drawn),-0.048,3,-17,-3
CCC(=O)N1CCN(c2ccccc2NC(=O)COc2cc(C)ccc2C(C)C)CC1,-7.1*,2,28,-2
O=C(Nc1nc(N2C(=O)c3ccccc3C2=O)n(-c2ccccc2)n1)c1ccc(Cl)cc1,-1.8,5,5,-5
O=C(CN(Cc1ccccc1)S(=O)(=O)c1ccc(F)cc1)NCCC1=CCCCC1,-3.5,12,-47,-12
CC(C)C[C@H](N)c1cn([C@@H](CCCCN)C(=O)N2CCNCC2)nn1,0.21,.,.,.
COc1ccc(CN(C(=O)c2ccco2)c2ccc(Br)cc2)cc1OC,-4.6*,-3,-41,3
SMILES,Cav3 T inh,NFkB transloc pot,IL1B cytotox,IL1B NFkB inh
CC(C)Cn1c(-c2ccc(Cl)cc2)cnc1SCC(=O)N1CCOCC1,.,5,-9,-5
CC(=O)OC(C(=O)NC1CCCCC1)c1ccc(C#N)cc1 (stereo not drawn),0.83,-10,24,10
CCN(CCNC(=O)C1CCCN(Cc2nc(-c3ccc(OC)cc3)oc2C)C1)c1ccccc1 (stereo not drawn),-4.9*,-17,-18,17
CN1C(=O)c2cccc3c(S(=O)(=O)NCc4ccco4)ccc1c23,0.99,-10,33,10
COc1ccc(-n2c(SCC(=O)Nc3nccs3)nnc2-c2ccccc2)cc1,-2.3,14,1,-14
CC(NC(=O)COC(=O)CCNC(=O)c1ccco1)C12CC3CC(CC(C3)C1)C2 (stereo not drawn),0.11,63*,-44,-63
O=C(c1cc(-c2cccs2)nc2ccccc12)N1CCN(S(=O)(=O)c2ccccc2)CC1,-4.3*,-5,-14,5
CCN(CC)S(=O)(=O)c1ccc(C(=O)Nc2ncn(Cc3ccccc3)n2)cc1,0.64,1,-4,-1
CN(C)C=Nc1c(Br)cc(Br)c2nonc12,-4.2*,12,-6,-12
O=C1C2=C(Nc3ccccc3SC2c2ccco2)c2ccccc21 (stereo not drawn),-5.1*,-2,5,2
CC(C)c1nc(N2CCN(C(=O)c3ccccc3)CC2)c(C#N)c2c1COC(C)(C)C2,-6.2*,.,.,.
Cc1nn(Cc2ccccc2)c(C)c1NC(=O)c1cc(-c2ccco2)on1,-6.2*,31,-12,-31
Clc1cccc(Cl)c1CSc1cc2c(nn1)-c1ccccc1CC2,-3.9*,22,-23,-22
Fc1ccccc1N1CCN(C(c2ccccn2)c2nnnn2C2CCCCC2)CC1 (stereo not drawn),-2,-1,2,1
Cc1cccc(N(CC(=O)N/N=C/c2cc([N+](=O)[O-])ccc2Cl)S(C)(=O)=O)c1C,-5.5*,7,8,-6
O=C(CCn1c(=O)[nH]c2ccsc2c1=O)N(CCc1ccccc1)Cc1ccccc1,-4.4*,9,4,-9
CN(C)CCCN1c2ccc([N+](=O)[O-])cc2CCc2cc([N+](=O)[O-])ccc21,0.029,.,.,.
Cn1cccc1-c1nc2ccccc2n1Cc1ccccc1,-4.7*,11,-9,-11
O=C(CSC1CC(=O)N(CCc2ccccc2)C1=O)Nc1ccc(Br)cc1 (stereo not drawn),-4.8*,10,-33,-10
CCN(C(=O)CCc1nc(-c2ccc(OC)cc2)no1)c1cc(OC)ccc1OC,-6.5*,-4,0,4
CCOc1cc(C(=S)N2CCCCC2)ccc1OS(=O)(=O)c1ccc(Cl)cc1,-5*,1,-19,-1
COc1ccc2c(c1)C(=O)/C(=C/C=C/c1ccccc1)CC2,-4.7*,-10,16,10
Cn1c(CCNC(=O)c2cccs2)nnc1SCC(=O)Nc1nc(-c2ccccc2)cs1,0.52,1,0,-1
CCCCC(=O)Nc1cc(C(=O)NCCc2ccccc2)ccc1Cl,0.61,.,.,.
O=S(=O)(c1ccc(Br)cc1)N1CCCC1c1nc2ccccc2s1 (stereo not drawn),-4.6*,11,-26,-11
SMILES,Cav3 T inh,NFkB transloc pot,IL1B cytotox,IL1B NFkB inh
CCC(C(=O)NC1CCCC1)N(Cc1ccco1)C(=O)Cn1nnc(-c2ccc(C)cc2)n1 (stereo not drawn),-3.7*,12,5,-12
O=C(Nc1ccncc1)C1COc2ccccc2O1 (stereo not drawn),-0.033,20,-4,-20
O=C(CSc1ccc2nnc(-c3ccccn3)n2n1)NCc1ccco1,-0.022,1,-7,-1
O=C(Nc1ccc(-c2nc3ccc(NC(=O)c4cccs4)cc3[nH]2)cc1)c1cccs1,0.26,17,4,-17
Cc1cccc(S(=O)(=O)NCC2CCCO2)c1 (stereo not drawn),0.17,-4,-7,4
Cc1sc2nc(SCc3ccccc3)n(Cc3ccco3)c(=O)c2c1C,-1.9,3,34,-3
